High-throughput results: PubChem, several laboratories
CRFBP-R2 agonist = agonists of human CRF-binding protein/CRF-R2 receptor complex; HEK293 CRF-R2/CRF-BP, calcium dye fluorescence (FLIPR); percent of saturating CRF peptide response; activation, % at 13.2 µM; 0.46% of 350,000 active;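 active = activation of at least 50%, plus an integration ratio under a set limit after plate pattern correction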;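 also: plate controls were neutral control wells without compound for no effect and CRF at EC100 for full effect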
RTF Ca sens act = increases calcium sensitivity of human cardiac regulated thin filaments. P19429+P45379. AID 493008. IANBD-labeled TnC RTF fluorescence at EC20 calcium; 0% EC20 calcium, 100% full calcium. activation, % at 7.2 µM. 0.24% of 340,000 active;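 active = activation above the mean over all tested compounds plus 3 SD, cut at about 30% in these data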;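 also: rise in fluorescence read as greater calcium sensitivity of cardiac thin filaments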
CRFBP-R2 block = antagonists of CRF-binding protein/CRF-R2 receptor complex | 0.59% of 350,000 active | HEK293 CRF-R2/CRF-BP, CRF-induced calcium fluorescence | inhibition, % at 11.8 µM | AID 588475;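 active = inhibition of the ligand-induced calcium signal above about 50% at the single tested concentration, limit read from the data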
RTF Ca sens inh = cardiac RTF calcium desensitization; inhibition, % at 7.15 µM; AID 493244; IANBD-labeled cardiac RTF, Ca2+ fluorescence; P19429+P45379; 0.12% of 340,000 active;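 active = inhibition above the mean inhibition of all tested compounds plus 3 SD, cut at about 17% in these data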;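 also: assay run at fixed EC70 calcium of 1.6 mM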
RTF Ca inh conf = cardiac RTF calcium sensitivity inhibition, confirmation; shares compounds with RTF Ca sens inh; reconstituted cardiac thin filaments, calcium sensitivity fluorescence; inhibition, % at 7.15 µM; 8% of 360 active; in the data active = inhibition above about 18%
* marks the source's active call; other numbers are inactive results; . = not tested or not shown. This is a sample that favours compounds with a hit; in the whole collection about 1.3% have one here.

SMILES	CRFBP-R2 agonist	RTF Ca sens act	CRFBP-R2 block	RTF Ca sens inh	RTF Ca inh conf
O=[N+]([O-])c1ccc2[nH]c(O)c(N=NC3CCS(=O)(=O)C3)c2c1 (stereo not given)	1	9	7	-7	.
Cc1ccc(-n2c(SCC(=O)Nc3ccc4c(c3)OCCO4)nnc2-c2ccco2)cc1	1	1	-38	17*	-2
Cc1ccc(NC(=O)CSc2nnc3n2CCCCC3)cc1	2	3	-19	22*	-6
CC1=CN(S(=O)(=O)c2ccc(C)cc2)C[C@@H]2c3ccccc3N(S(=O)(=O)c3ccc(C)cc3)[C@H]12	6	-7	3	1	.
O=C(N/N=C/c1ccc(F)cc1)c1cc(-c2ccco2)nc2ccccc12	-1	-16	-10	19*	3
Cc1ccc(NC(=O)CSc2nc3[nH]ncc3c(=O)[nH]2)c(C)c1	1	4	-5	-2	.
CC(C)(C)C1CCc2c(C(=O)NNC(=O)CCCC(=O)O)csc2C1 (stereo not given)	-1	-3	32	17*	0
Cc1cc(C)cc(N2C(=O)CCN(Cc3ccccc3)C2=O)c1	0	3	-5	4	.
CC(COc1ccc(/C=C/c2ccccc2)cc1)[N+](C)(C)C (stereo not given)	0	5	-23	21*	-7
C[C@@H]1CN([C@H](C)CO)C(=O)CCCn2nncc2CO[C@@H]1CN(C)C(=O)Nc1cccc2ccccc12	0	.	-12	.	.
CN1CCN(/N=C/c2ccc(Br)cc2)CC1	0	-2	-6	20*	-6
COc1cccc(CN(C(=O)/C=C/c2ccc(Cl)cc2)C2CCS(=O)(=O)C2)c1 (stereo not given)	1	2	-12	-5	.
CCc1cc(C(=O)N=Nc2c(O)[nH]c3ccc([N+](=O)[O-])cc23)c2ccccc2n1	-1	-4	12	17*	-7
COc1ccccc1NC(=S)N(Cc1ccccn1)Cc1ccccc1Cl	0	-1	-4	17*	2
Cc1nc2c(-c3ccc(F)cc3)cnn2c(N)c1-c1ccccc1	-1	-11	-6	20*	3
CCn1nc([N+](=O)[O-])c(C(C#N)c2nc3ccccc3n2C)c(Cl)c1=O (stereo not given)	-2	12	27	5	.
CCOC(=O)c1cnc2c(C)cc(C)cc2c1NCCCN1CCOCC1	-3	1	30	-6	.
CCOc1ccc(S(=O)(=O)N2CCCC(C(=O)NCc3cccnc3)C2)cc1 (stereo not given)	-3	-3	4	-9	.
Cc1ccc(C)c(OCCC(=O)NNC(=O)c2ccccc2)c1	-1	-2	6	17*	0
CCN(CC)S(=O)(=O)c1cc(NS(=O)(=O)c2cccc(Cl)c2Cl)ccc1C	0	5	-14	47*	-1
Cc1ccc(S(=O)(=O)NCCc2nnc(SCc3cccnc3)n2C)cc1	1	-7	-11	-17	.
O=[N+]([O-])c1ccc(N/N=C/c2sc(N3CCOCC3)nc2-c2ccccc2)c(S(=O)(=O)Nc2ccc(Cl)cc2)c1	83*	6	-55	-27	.
Cc1ccccc1OCC(=O)OCC(=O)NCCNC(=O)COC(=O)COc1ccccc1C	-2	-10	7	17*	0
CC(=O)OCCn1c(C)[n+](CCOC(C)=O)c2cc(Cl)c(Cl)cc21	0	6	10	-9	.
CC(=O)Nc1ccc(Sc2ncccc2C(=O)Nc2cc(Cl)cc(Cl)c2)cn1	10	1	-40	5	.
SMILES	CRFBP-R2 agonist	RTF Ca sens act	CRFBP-R2 block	RTF Ca sens inh	RTF Ca inh conf
O=C(COC(=O)c1cccc(Cl)c1)Nc1cc(S(=O)(=O)N2CCOCC2)ccc1N1CCOCC1	-2	-4	8	-3	.
O=C(Nc1ccc(N2CCOCC2)c(Cl)c1)c1ccccc1Cl	-2	0	2	50*	-5
COc1ccc(CCN(Cc2ccccn2)C(=S)Nc2cccc(SC)c2)cc1OC	1	-4	-10	20*	-1
O=C(O)/C=C/C(O)c1ccc(Cl)cc1 (stereo not given)	0	-3	19	18*	-5
O=C(C1CCCCN1S(=O)(=O)c1ccccc1[N+](=O)[O-])N1CCOCC1 (stereo not given)	1	5	-12	18*	-1
COc1ccc(CC(=O)O)cc1O	1	-5	-8	5	.
